Laboratory results reported in PubChem BioAssay AID1508622 (National Center for Advancing Translational Sciences (NCATS), 2021).
Active and inactive are the calls of the source. The call rests on the fitted dose curve; in most records, active means well fitted activation curve with a large enough effect; inconclusive means small, poorly fitted or top-dose-only effect; inactive means no such curve, though single readings can be large or run the other way.

Assay: Confirmatory qHTS for Identification of Small Molecule Activators of Huntingtin-Antisense Promoter Activity
Settings: HEK293 HTT-AS promoter firefly luciferase reporter, 24 h; series mostly up to 57.5 µM
Procedure, shortened: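 Plated reporter HEK293 cells (24 h) received library compounds at up to 57.5 uM final or 50 uM PTC124, incubated 24 h at 37C; firefly luciferase luminescence was then recorded with Dual-Glo reagent.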

Potency, inactive:
CCOC(=O)C1CCN(C(=O)Cn2c(-c3cccs3)cc3cc(Cl)ccc32)CC1
CC1=C(C(=O)OCc2ccc(C)cc2)C(c2ccccc2Cl)CC(=O)N1 (stereo not drawn)
CCOc1ccc(CCNC(=O)c2cc3n(n2)CCCN(Cc2ccc(C)cc2)C3=O)cc1OCC
O=C(CSc1nc(-c2ccc(F)cc2)[nH]c1-c1ccccc1)Nc1ccccc1
CCN(C(=O)CSc1nc(-c2ccccc2)no1)c1cccc(C)c1
CCn1c(=O)n(CC)c2cc(N3CCCCC3)c(NC(=O)Nc3cc(Cl)ccc3OC)cc21
COC(=O)c1c(C)oc2ccc(N(C(=O)c3ccncc3)S(=O)(=O)c3ccc(OC)cc3)cc12
COc1ccc(-c2ccc3ncc4c(c3c2)n(-c2ccc(N3CCNCC3)c(C(F)(F)F)c2)c(=O)n4C)cn1
CCCS(=O)(=O)NCCc1sc2nc(-c3ccc(Cl)cc3)nn2c1C
CCc1ccc(NC(=O)c2cc(S(=O)(=O)N3CCCCCC3)ccc2F)cc1
COc1cccc(C(=O)Nc2nc(-c3nnn(-c4cccc(Cl)c4C)c3C)ns2)c1
O=C(NCCc1csc(-c2ccc(F)cc2)n1)c1cccc(F)c1
COc1ccc(N2CCN(C(=O)c3cc4c(-c5ccccc5F)nn(C)c4s3)CC2)cc1
CCCCN(C)CCCNC(=O)Cn1ncc2c3ccccc3n(Cc3ccccc3F)c2c1=O
CC(=O)c1ccc(N2CCN(c3ncnc4c3cnn4-c3cc(Cl)ccc3C)CC2)cc1
CCN1C(=O)c2ccccc2Sc2ccc(NC(=O)c3cccc(C)c3)cc21
Cn1c(=O)n(C)c2cc(NS(=O)(=O)c3ccc(C(C)(C)C)cc3)c(NCc3ccccc3)cc21
Cc1ccc(C(=O)Nc2nnc(SCc3cc(=O)c4c(C)ccc(C)c4[nH]3)s2)cc1
Cc1cccc(N2CCN(S(=O)(=O)c3ccc(F)c(C(=O)Nc4cccc(Cl)c4C)c3)CC2C)c1 (stereo not drawn)
O=S(=O)(NCCc1csc2nc(-c3ccccc3)nn12)c1ccc(Oc2ccccc2)cc1
CCc1ccc(NC(=O)CSc2nc(=O)n(Cc3cccnc3)c3c2CCC3)cc1
O=C(Nc1cccc(F)c1)c1cnc2sc(N3CCCC3)nn2c1=O
CC(=O)C1=C(c2ccc(Cl)c(Cl)c2)N(C(C)=O)n2c(C)nnc2S1
Cc1cccc(N2CCN(C(=O)c3ccc4c(c3)N(Cc3cccc(Cl)c3)C(=O)c3ccccc3S4=O)CC2C)c1 (stereo not drawn)
COc1cc(C(=O)NCCSc2c(-c3ccccc3)[nH]c3ccccc23)cc(OC)c1OC
COc1ccc(-c2noc(N3CCN(c4ccc(C)cc4)C(C)C3)n2)cc1OC (stereo not drawn)
CCOc1ccc(/C=C/c2nc(C#N)c(NCc3ccccc3)o2)cc1
CC(=O)Nc1cccc(NC(=O)CSc2nccn2Cc2ccccc2)c1
COc1ccc(S(=O)(=O)NCCc2sc3nc(-c4ccc(C)cc4)nn3c2C)cc1F
CCc1ccc(CN(Cc2ccco2)C(=O)COc2ccccc2Cl)cc1
Cc1cccc(-c2nc3scc(CCNS(=O)(=O)c4ccc(Oc5ccccc5)cc4)n3n2)c1
COc1ccc(Br)cc1CNC(=O)CSc1n[nH]c(-c2ccccc2)n1
CCCOc1ccc(C(=O)Nc2ccc(-c3cc4ccccc4oc3=O)c(C)c2)cc1
Cc1ccc(C)c(N2CCN(C(=O)C3CCCN(S(=O)(=O)c4ccc5c(c4)oc(=O)n5C)C3)CC2)c1 (stereo not drawn)
CCCCN1CC(c2nc3ccccc3n2CCCCOc2ccccc2C)CC1=O (stereo not drawn)
CCOc1ccc(NS(=O)(=O)c2ccc(-c3cc(C)no3)s2)cc1
CCOC(=O)c1cnc2ccc(OCC)cc2c1Nc1ccc(OCc2ccccc2Cl)cc1
Cc1ccc(S(=O)(=O)C(CNC(=O)C(=O)NCCc2ccc(F)cc2)c2cccs2)cc1 (stereo not drawn)
